Results filed as inconclusive are left out. Active and inactive are the calls of the source. Rule for the calls: active = hit-call score of the fitted dose curve at least 0.9, where 1 is the maximum; inconclusive = response in the unintended direction; inactive = score below 0.9.

Sequence of human Serum/Glucocorticoid Regulated Kinase 1 (SGK1), SGK1 (gene 6446) (O00141 whole entry, looked up): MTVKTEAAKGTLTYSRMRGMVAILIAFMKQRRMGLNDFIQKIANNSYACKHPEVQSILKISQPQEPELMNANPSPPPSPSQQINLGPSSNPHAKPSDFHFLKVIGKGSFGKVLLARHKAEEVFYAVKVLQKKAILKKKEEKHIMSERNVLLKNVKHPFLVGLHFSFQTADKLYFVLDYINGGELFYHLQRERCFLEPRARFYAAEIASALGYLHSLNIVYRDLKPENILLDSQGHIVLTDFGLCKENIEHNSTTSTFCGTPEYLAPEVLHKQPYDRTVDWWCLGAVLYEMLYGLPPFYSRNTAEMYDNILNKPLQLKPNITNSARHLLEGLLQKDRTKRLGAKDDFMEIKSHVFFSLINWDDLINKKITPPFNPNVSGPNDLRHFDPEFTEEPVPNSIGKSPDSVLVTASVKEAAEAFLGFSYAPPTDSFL

In this test the target is human Serum/Glucocorticoid Regulated Kinase 1 (SGK1), SGK1 (gene 6446) (UniProt O00141). Kind of test: NVS_ENZ_hSGK1: NovaScreen (NVS) Enzymatic Assay for human Serum/Glucocorticoid Regulated Kinase 1 (SGK1). How it is done:
NVS_ENZ_hSGK1 is a biochemical, single-readout assay that uses extracted gene-proteins in a cell-free assay. Measurements were taken 1 hour after chemical dosing in a 96-well plate.NVS_ENZ_hSGK1 is one of one assay component(s) measured or calculated from the NVS_ENZ_hSGK1 assay. It is designed to make measurements of enzyme activity, a form of enzyme reporter, as detected with fluorescence intensity signals by Fluorescence and electrophoretic mobility shift technology.Data from the assay component NVS_ENZ_hSGK1 was analyzed into 1 assay endpoint. This assay endpoint, NVS_ENZ_hSGK1, was analyzed in the positive analysis fitting direction relative to DMSO as the negative control and baseline of activity. Using a type of enzyme reporter, loss-of-signal activity can be used to understand changes in the enzymatic activity as they relate to the gene SGK1. Furthermore, this assay endpoint can be referred to as a primary readout, because this assay has produced […] where this one serves a enzymatic activity function. To generalize the intended target to other relatable targets, this assay endpoint is annotated to the kinase intended target family, where the subfamily is serine/threonine kinase.
Binding assays used specific radioligands (tritiated, iodinated) with non-radioactive competitive displacement ligands in agonist or antagonist protocols (as indicated) and various reference compounds and inhibitors to titrate specific binding to receptors and transporters. Most enzyme assays (CYPs, kinases, phosphatases, proteases, HDACs) used recombinant protein and specific substrates (fluorescence mostly, some colorimetric and radioactive) and inhibitors, followed by a biochemical separation of substrate and product. All assays for the biochemical HTS were initially run in duplicate at a single concentration (10 uM for CYP450 assays and 25 uM for all others). Assay-chemical combinations meeting a pre-defined threshold (e.g., 30% inhibition and other criteria defined below) were then run in singleton concentration-response format with maximum concentration of 20 uM for CYPs and 50 uM for all others. Each assay was run with positive and negative controls, and concurrent controls on every plate. The follow-up (secondary) screen tested active chemical-pairs in concentration series, as well as a few additional assays not tested in the primary screen, some selected negative inactives, and several cases re-run in the concentration series for confirmatory purposes.
`O=C(O)COc1ccc(Cl)cc1Cl`: the call was inactive. `S=C1NCCN1`: the molecule was called inactive. `COC(=O)c1ccccc1S(=O)(=O)NC(=O)N(C)c1nc(C)nc(OC)n1`: the call was inactive. What is called AC50 is the concentration giving half of the maximal activity seen. For `O=S(=O)(O)C(F)(F)C(F)(F)C(F)(F)C(F)(F)C(F)(F)C(F)(F)C(F)(F)C(F)(F)F`, the AC50 is 26.2 µM (active).

For the molecule `N#Cc1c(Cl)c(Cl)c(Cl)c(C#N)c1Cl`, the AC50 was 19.8 µM (active). For `CCNc1nc(Cl)nc(NCC)n1`, the molecule was called inactive. Still for that read-out and setting: the same measure for `CCCC(=NOCC)C1=C(O)CC(CC(C)SCC)CC1=O` (centres undefined): “inactive”. For `CC(Oc1cccc(Cl)c1)C(=O)O` (centres undefined), the molecule was classed as inactive. The same measure, in the same setting: next, `CNC(=S)S`: “inactive”. On to `Nc1c(Cl)cc([N+](=O)[O-])cc1Cl`, for which the result was inactive. On the same count and under the same terms, the same measure for `COP(=S)(OC)Oc1ccc([N+](=O)[O-])cc1`: “inactive”; for `CC(C)OC(=O)Nc1cccc(Cl)c1`: “inactive”. As to `OC(c1ccc(Cl)cc1)(c1ccc(Cl)cc1)C(Cl)(Cl)Cl`, the molecule was called inactive. For `O=C(O)C(F)(F)C(F)(F)C(F)(F)C(F)(F)C(F)(F)C(F)(F)C(F)(F)F`, the call was inactive.

Values taken from PubChem BioAssay AID2283220 (EPA ToxCast).
